# This is part of a sample that, as a whole, favours compounds with a hit. Of some 79,000 tested, about 15% had one in any assay. Unmarked numbers belong to inactive results. Active and inactive are the calls of the source. Rule as the data show it: active = growth inhibition above about 70%; inactive = the rest.
# What was measured:
# [1] = NCI Yeast Anticancer Drug Screen. Data for the rad50 strain (AID 155);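 also: 0% = growth of vehicle-only cultures of the same strain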; settings: S. cerevisiae rad50 strain growth inhibition; at 50.0 µM; stronger effect = higher value
# How it was run: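 DNA repair mutant yeast, compound exposure, growth read-out; inhibition is taken relative to vehicle.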
# [2] = NCI Yeast Anticancer Drug Screen. Data for the mec2-1 strain (AID 157); settings: S. cerevisiae mec2-1 strain, at 50.0 µM, stronger effect = higher value
# How it was run: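 Growth inhibition is read against vehicle-treated controls after compound exposure of the mec2-1 yeast strain, which is defective in DNA damage repair or cell cycle control.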
# [3] = NCI Yeast Anticancer Drug Screen. Data for the sgs1 mgt1 strain (AID 161);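 also: 0% = growth of cultures given vehicle only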; settings: S. cerevisiae sgs1 mgt1 strain, at 50.0 µM, stronger effect = higher value
# How it was run: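 This yeast growth screen uses a strain with defined DNA-repair lesions; compound-treated growth is compared with vehicle-treated growth.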
# [4] = NCI Yeast Anticancer Drug Screen. Data for the cln2 rad14 strain (AID 165);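 also: 0% = growth equal to vehicle treated cultures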; settings: S. cerevisiae cln2 rad14 strain, at 50.0 µM, stronger effect = higher value
# How it was run: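 Growth inhibition, relative to vehicle-treated controls, is the read-out. The test organism is a yeast strain with defined genetic alterations, cln2 rad14.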
# [5] = NCI Yeast Anticancer Drug Screen. Data for the bub3 strain (AID 167); settings: S. cerevisiae bub3 mutant strain, at 50.0 µM, stronger effect = higher value
# How it was run: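 In this screen, a yeast mutant lacking normal mitotic checkpoint function is challenged with compound. Relative growth versus vehicle gives the inhibition value.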
# [6] = NCI Yeast Anticancer Drug Screen. Data for the mlh1 rad18 strain (AID 175); settings: S. cerevisiae mlh1 rad18 strain growth inhibition; at 50.0 µM; stronger effect = higher value
# How it was run: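 Cells of a genetically altered yeast strain, deficient in DNA damage repair, were treated with compound. Their growth was then compared with that of vehicle-treated cultures to give inhibition.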
Structure (SMILES),growth inhibition [1],growth inhibition [2],growth inhibition [3],growth inhibition [4],growth inhibition [5],growth inhibition [6]
CN1c2ccccc2C(=O)NC12CCN(CC1COc3ccccc3O1)CC2 (stereo not drawn),58.1%,71.4% (active),82.4% (active),62.9%,66.5%,66%
OCC(O)C(O)C(O)C(O)CNC(CO)(CO)CO (stereo not drawn),9.9%,13.3%,18.6%,-1.45%,16.6%,27.5%
C(/C=C/C=C/Nc1ccc(N=Nc2ccccc2)cc1)=Nc1ccc(N=Nc2ccccc2)cc1,-32.8%,-38%,-26.3%,-1.65%,-25.8%,-30%
CC1C(C)(C)P(=O)(OCCOP2(=O)C(C)(C)C(C)C2(C)C)C1(C)C (stereo not drawn),35%,-0.85%,22.2%,-9.6%,3.75%,7.25%
CCOC(OCC)C(O)c1ccccc1 (stereo not drawn),-17.2%,-17%,-11.9%,-15%,-12.6%,-11%
O=C(CC(=O)N(C(=O)/C=C\c1ccccc1)c1ccc(Cl)cc1)N1N=C(c2ccccc2)C(N=Nc2cccc([N+](=O)[O-])c2)C1=O (stereo not drawn),7.5%,3.45%,9.5%,1.75%,14.7%,5.5%
C=C1C(=O)C[C@@H]2CC(C)(C)C[C@]12CC(=O)O,-11.1%,-41.5%,-1.65%,-7.05%,-9.15%,-17.1%
CCOC(=O)CNC(=O)C(Cc1cnc[nH]1)NC(=O)OCc1ccccc1 (stereo not drawn),-1.9%,-13.6%,-8.6%,-14.6%,-6.7%,-3.7%
